# Activity calls are given as the source filed them. Rule for the calls: active = hit-call score of the fitted dose curve at least 0.9, where 1 is the maximum; inactive = score below 0.9.
# Key:
# [1] = ATG_GRE_CIS: Attagene CIS-FACTORIAL HepG2 Assay for human Glucocorticoid Response Elements (GRE) (AID 2282947); details: HepG2 GRE cis-reporter, Attagene multiplex mRNA; actives raise or lower the signal
# Outline: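 Multiplexed cis-reporter mRNA induction, HepG2, 24 h post-dose. RT-PCR, FAM-labelled, HpaI-digested amplicons by CE. Bidirectional fit vs DMSO.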
# [2] = ATG_ISRE_CIS: Attagene CIS-FACTORIAL HepG2 Assay for human Interferon Regulatory Factor 1 (IRF1) binding to an Interferon-Stimulated Response Element (ISRE) (AID 2282948); details: HepG2 ISRE cis-reporter (Attagene), mRNA transcription readout; actives raise or lower the signal
# Outline: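 Read-out: fluorescent RT-PCR products resolved by capillary electrophoresis, reporting endogenous transcription factor activity via ISRE-driven reporter mRNA in transfected HepG2 cells dosed for 24 h; gain or loss fitted relative to DMSO.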
# [3] = ATG_M_32_CIS: Attagene CIS-FACTORIAL HepG2 Assay for M32 Transcription Factor (Internal Marker) (AID 2282949); details: HepG2 Attagene cis-factorial M32 reporter, mRNA; actives raise or lower the signal;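 note: background control marker of the multiplexed CIS panel rather than a real target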
# Outline: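 Transient MRTU transfection of HepG2; 24 h compound treatment; TriZol RNA, oligo(dT) RT, reporter PCR, 6-FAM primer extension, HpaI cut, CE. Gain/loss of signal vs DMSO.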
# [4] = ATG_M_06_CIS: Attagene CIS-FACTORIAL HepG2 Assay for M06 Transcription Factor (Internal Marker) (AID 2282950); details: HepG2 Attagene CIS-FACTORIAL M06 internal marker reporter; actives raise or lower the signal
# Outline: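 One of many multiplexed endpoints: HepG2 reporter mRNA after 24 h dosing, detected by RT-PCR and capillary electrophoresis fluorescence; gain or loss of signal analysed against DMSO.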
# [5] = molecular target: Hypoxia-inducible factor 1-alpha (Homo sapiens) (UniProt Q16665); experiment: ATG_HIF1a_CIS: Attagene CIS-FACTORIAL HepG2 Assay for human Hypoxia Inducible Factor 1 (HIF1A) (AID 2282951); details: HepG2 Attagene cis-factorial HIF1a reporter transcription; actives raise or lower the signal
# Outline: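 HepG2 cells transiently transfected with multiplexed cis-promoter reporter units; reporter mRNA read 24 h after dosing by RT-PCR, 6-FAM primer-extension labelling, HpaI digestion and capillary electrophoresis. Bidirectional fit versus DMSO baseline.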
# [6] = molecular target: Hepatocyte nuclear factor 6 (Homo sapiens) (UniProt Q9UBC0); experiment: ATG_HNF6_CIS: Attagene CIS-FACTORIAL HepG2 Assay for human Hepatocyte Nuclear Factor 6 (HNF6) (AID 2282952); details: HepG2 Attagene cis-factorial HNF6 reporter transcription; actives raise or lower the signal
# Outline: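 Endogenous transcription factor activity in human HepG2 liver cells was captured through cis-regulated reporter constructs. After 24 h treatment, reporter mRNA was measured by RT-PCR with capillary electrophoresis, and activity was fitted in both directions relative to DMSO.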
# [7] = molecular target: Heat shock factor protein 1 (Homo sapiens) (UniProt Q00613); experiment: ATG_HSE_CIS: Attagene CIS-FACTORIAL HepG2 Assay for human Heat Shock Transcription Factor 1 (HSE) (AID 2282953); details: HepG2 HSE cis-reporter, Attagene RNA transcription; actives raise or lower the signal
# Outline: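 Using HepG2 with transfected cis-driven reporter constructs, compound effects on endogenous factor activity are scored as reporter mRNA change at 24 h. Detection: RT-PCR, HpaI digestion, capillary electrophoresis; bidirectional fitting to DMSO.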
# [8] = ATG_MRE_CIS: Attagene CIS-FACTORIAL HepG2 Assay for human Metal Responsive Element (MRE) (AID 2282954); details: HepG2 MRE cis-reporter transcription, Attagene multiplex; actives raise or lower the signal
# Outline: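 Multiplexed cis-reporter assay in human HepG2 liver cells, 24 h incubation with test chemical. Reporter transcripts measured by RT-PCR and capillary electrophoresis; values from bidirectional curve fitting versus DMSO.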
# [9] = molecular target: Paired box protein Pax-6 (Homo sapiens) (UniProt P26367); experiment: ATG_Pax6_CIS: Attagene CIS-FACTORIAL HepG2 Assay for human Paired Box 6 (PAX6) (AID 2282956); details: HepG2 CIS-FACTORIAL PAX6 reporter transcription, RNA readout; actives raise or lower the signal
# Outline: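 Readout: reporter transcript fluorescence after RT-PCR and capillary electrophoresis. Cells: HepG2, transiently transfected with cis-regulated MRTUs. Exposure 24 h. Gain or loss of signal fitted bidirectionally relative to DMSO.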
# [10] = ATG_PXRE_CIS: Attagene CIS-FACTORIAL HepG2 Assay for human Pregnane X Receptor Element (PXRE) (AID 2282957); details: HepG2 Attagene CIS-FACTORIAL PXRE reporter, mRNA; actives raise or lower the signal
# Outline: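 Endogenous transcription factor activity in HepG2 was gauged through induction of reporter mRNA driven by a cis-regulating promoter element, sampled 24 h post-treatment. Activity was fitted in both directions against DMSO negative control.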
# [11] = ATG_PPRE_CIS: Attagene CIS-FACTORIAL HepG2 Assay for human Peroxisome Proliferator-activated Response Element (PPRE) (AID 2282958); details: HepG2 PPRE cis-element reporter, Attagene transcription factor profiling; actives raise or lower the signal
# Outline: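 HepG2 cells transiently transfected with multiplexed cis-element reporter units measure endogenous transcription factor activity. After 24 h compound exposure, reporter mRNA is quantified by RT-PCR, 6-FAM labeling, HpaI digestion and capillary electrophoresis; bidirectional fits are made against DMSO baseline.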
# [12] = ATG_Sox_CIS: Attagene CIS-FACTORIAL HepG2 Assay for human SRY-box transcription factor (SOX) (AID 2282960); details: HepG2 Attagene cis-factorial SOX reporter, mRNA; actives raise or lower the signal
# Outline: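 HepG2 cells transiently transfected with cis-element-driven multiple reporter transcription units, dosed 24 h; reporter mRNA measured by RT-PCR, FAM labelling, HpaI digestion and capillary electrophoresis. Bidirectional fit versus DMSO baseline.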
# [13] = molecular target: Transcription factor Sp1 (Homo sapiens) (UniProt P08047); experiment: ATG_Sp1_CIS: Attagene CIS-FACTORIAL HepG2 Assay for human Specificity Protein 1 (Sp1) (AID 2282961); details: HepG2 Sp1 cis-reporter transcription, actives raise or lower the signal
# Outline: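 HepG2 cells transiently transfected with multiple reporter transcription units driven by cis-regulatory elements; Sp1-responsive reporter mRNA measured 24 h after dosing by RT-PCR and capillary electrophoresis fluorescence, fitted bidirectionally against DMSO baseline.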
# [14] = ATG_SREBP_CIS: Attagene CIS-FACTORIAL HepG2 Assay for human Sterol Regulatory Element Binding (SREBP) (AID 2282962); details: HepG2 Attagene cis-factorial SREBP reporter, mRNA; actives raise or lower the signal
# Outline: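 Readout: fluorescent reporter-transcript peaks resolved by capillary electrophoresis after RT-PCR. Cells were human HepG2 carrying transfected cis-promoter reporter constructs, dosed for 24 h. Gain or loss of signal was fitted against DMSO controls.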
# [15] = molecular target: Signal transducer and activator of transcription 3 (Homo sapiens) (UniProt P40763); experiment: ATG_STAT3_CIS: Attagene CIS-FACTORIAL HepG2 Assay for human Signal Transducer and Activator of Transcription 3 (STAT3) (AID 2282963); details: HepG2, Attagene cis-factorial STAT3 reporter transcription; actives raise or lower the signal
# Outline: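 Cis-factorial format: endogenous transcription factors in HepG2 drive transfected reporter units. After 24 h treatment, reporter RNA was reverse-transcribed, amplified, FAM-labelled and HpaI-digested before CE analysis; activity scored in both directions against DMSO.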
# [16] = ATG_TA_CIS: Attagene CIS-FACTORIAL HepG2 Assay for human TA Basal Promoter (AID 2282964); details: HepG2 Attagene CIS-factorial TA basal promoter reporter; actives raise or lower the signal
# Outline: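 Transient MRTU transfection of HepG2 preceded 24 h compound exposure. Reporter mRNA levels were then read by RT-PCR with capillary electrophoresis, and this background-control endpoint was fitted bidirectionally to DMSO.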
# [17] = ATG_TCF_b_cat_CIS: Attagene CIS-FACTORIAL HepG2 Assay for human T-Cell-Factor with beta-catenin (TCF/b-cat) (AID 2282965); details: HepG2 TCF/beta-catenin cis-reporter transcription, actives raise or lower the signal
# Outline: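 Measured: reporter mRNA in HepG2 transiently transfected with cis-promoter reporter units, 24 h after chemical addition. Fitting was bidirectional, DMSO as negative control.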
# [18] = ATG_TAL_CIS: Attagene CIS-FACTORIAL HepG2 Assay for human TAL Basal Promoter (AID 2282966); details: HepG2 Attagene cis-factorial TAL promoter reporter; actives raise or lower the signal;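 note: background control endpoint measuring basal TAL promoter reporter mRNA not a specific factor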
# Outline: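 Endogenous transcription-factor activity is sensed in HepG2 cells through transfected cis-promoter reporter constructs. After 24 h dosing, reporter transcripts are quantified by RT-PCR and capillary electrophoresis. Gain or loss of signal is fitted relative to DMSO.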
# [19] = ATG_PBREM_CIS: Attagene CIS-FACTORIAL HepG2 Assay for human Phenobarbital-responsive Enhancer Module (PBREM) (AID 2282955); details: HepG2 PBREM cis-reporter, Attagene multiplexed transcription; actives raise or lower the signal
# Outline: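 HepG2 cells transiently transfected with multiple cis-regulated reporter transcription units; endogenous factor activity at the PBREM element measured as reporter mRNA 24 h after dosing, via RT-PCR and capillary electrophoresis of fluorescent fragments; bidirectional fitting versus DMSO.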
# [20] = ATG_RORE_CIS: Attagene CIS-FACTORIAL HepG2 Assay for human RAR-related Orphan Receptor Element (RORE) (AID 2282959); details: HepG2 Attagene cis-factorial RORE reporter, mRNA; actives raise or lower the signal
# Outline: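 HepG2 cells transiently transfected with multiple cis-element reporter transcription units, exposed to chemical for 24 h. Reporter mRNA quantified by RT-PCR, 6-FAM primer-extension labeling, HpaI digestion and capillary electrophoresis; bidirectional fit versus DMSO baseline.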
# Chain of Paired box protein Pax-6 (Homo sapiens) (P26367 whole entry, looked up): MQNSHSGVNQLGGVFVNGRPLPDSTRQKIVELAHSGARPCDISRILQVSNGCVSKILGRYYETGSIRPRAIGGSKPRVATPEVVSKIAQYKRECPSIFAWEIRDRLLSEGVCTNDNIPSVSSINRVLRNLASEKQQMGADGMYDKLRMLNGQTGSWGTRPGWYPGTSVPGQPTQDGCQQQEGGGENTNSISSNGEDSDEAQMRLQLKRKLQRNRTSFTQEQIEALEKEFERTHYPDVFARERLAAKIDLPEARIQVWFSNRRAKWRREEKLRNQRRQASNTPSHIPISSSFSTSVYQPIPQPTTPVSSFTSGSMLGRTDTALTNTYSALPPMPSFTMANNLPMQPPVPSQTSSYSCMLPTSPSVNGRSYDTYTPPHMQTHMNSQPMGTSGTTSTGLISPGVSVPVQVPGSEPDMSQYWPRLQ
# Chain of Hypoxia-inducible factor 1-alpha (Homo sapiens) (Q16665 whole entry, looked up): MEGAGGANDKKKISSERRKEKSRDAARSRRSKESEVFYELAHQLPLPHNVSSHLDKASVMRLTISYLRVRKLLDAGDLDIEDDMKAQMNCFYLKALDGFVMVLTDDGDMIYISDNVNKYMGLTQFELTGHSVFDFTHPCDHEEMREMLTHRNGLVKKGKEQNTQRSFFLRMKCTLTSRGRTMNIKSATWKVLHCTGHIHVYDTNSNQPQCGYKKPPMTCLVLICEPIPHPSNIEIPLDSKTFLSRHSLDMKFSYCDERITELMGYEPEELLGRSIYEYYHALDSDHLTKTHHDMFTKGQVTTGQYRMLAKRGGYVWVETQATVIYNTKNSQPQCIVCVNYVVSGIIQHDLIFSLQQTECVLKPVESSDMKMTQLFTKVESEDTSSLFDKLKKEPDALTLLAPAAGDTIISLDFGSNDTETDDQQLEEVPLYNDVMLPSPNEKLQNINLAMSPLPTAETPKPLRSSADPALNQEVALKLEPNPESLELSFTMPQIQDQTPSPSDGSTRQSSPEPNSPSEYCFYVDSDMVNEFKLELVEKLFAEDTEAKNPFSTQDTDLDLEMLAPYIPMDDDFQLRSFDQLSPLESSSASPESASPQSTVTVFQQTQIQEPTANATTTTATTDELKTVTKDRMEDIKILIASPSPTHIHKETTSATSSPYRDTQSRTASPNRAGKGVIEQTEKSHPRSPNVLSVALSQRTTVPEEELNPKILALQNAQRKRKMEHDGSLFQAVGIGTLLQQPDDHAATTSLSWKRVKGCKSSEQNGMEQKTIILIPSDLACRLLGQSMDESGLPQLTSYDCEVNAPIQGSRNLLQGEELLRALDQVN
# Chain of Signal transducer and activator of transcription 3 (Homo sapiens) (P40763 whole entry, looked up): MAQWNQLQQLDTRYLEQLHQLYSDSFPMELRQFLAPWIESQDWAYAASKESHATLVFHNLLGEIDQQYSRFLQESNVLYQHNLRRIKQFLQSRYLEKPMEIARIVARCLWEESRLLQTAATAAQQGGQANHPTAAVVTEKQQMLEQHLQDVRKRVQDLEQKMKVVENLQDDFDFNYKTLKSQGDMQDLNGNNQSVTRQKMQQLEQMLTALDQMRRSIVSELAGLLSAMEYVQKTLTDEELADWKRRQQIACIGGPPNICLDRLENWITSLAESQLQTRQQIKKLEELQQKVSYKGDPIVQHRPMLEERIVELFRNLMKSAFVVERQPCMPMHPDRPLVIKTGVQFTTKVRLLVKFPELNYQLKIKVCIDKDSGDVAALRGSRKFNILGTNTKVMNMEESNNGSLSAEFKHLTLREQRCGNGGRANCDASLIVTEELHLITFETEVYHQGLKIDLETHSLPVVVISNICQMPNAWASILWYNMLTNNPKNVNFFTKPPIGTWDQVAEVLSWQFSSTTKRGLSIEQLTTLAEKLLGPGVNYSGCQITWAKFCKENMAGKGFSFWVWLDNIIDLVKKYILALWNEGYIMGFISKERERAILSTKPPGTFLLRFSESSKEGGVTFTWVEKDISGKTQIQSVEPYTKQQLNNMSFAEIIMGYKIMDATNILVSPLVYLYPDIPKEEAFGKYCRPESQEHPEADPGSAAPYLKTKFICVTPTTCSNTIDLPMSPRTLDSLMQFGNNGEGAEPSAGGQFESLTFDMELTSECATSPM
# Chain of Heat shock factor protein 1 (Homo sapiens) (Q00613 whole entry, looked up): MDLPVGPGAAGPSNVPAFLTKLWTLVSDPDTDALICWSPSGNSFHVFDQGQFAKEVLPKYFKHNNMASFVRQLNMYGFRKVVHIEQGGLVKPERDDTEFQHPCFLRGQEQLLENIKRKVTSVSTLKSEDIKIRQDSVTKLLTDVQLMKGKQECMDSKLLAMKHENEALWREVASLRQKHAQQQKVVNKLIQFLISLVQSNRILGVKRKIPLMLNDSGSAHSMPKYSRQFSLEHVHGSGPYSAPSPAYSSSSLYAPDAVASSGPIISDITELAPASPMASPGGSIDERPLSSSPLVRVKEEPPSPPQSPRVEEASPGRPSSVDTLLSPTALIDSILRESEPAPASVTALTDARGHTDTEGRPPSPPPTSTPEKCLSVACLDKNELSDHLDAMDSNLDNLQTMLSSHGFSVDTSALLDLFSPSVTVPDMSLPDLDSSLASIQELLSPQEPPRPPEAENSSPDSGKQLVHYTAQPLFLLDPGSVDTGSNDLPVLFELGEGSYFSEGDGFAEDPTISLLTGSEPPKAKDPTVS
# Chain of Transcription factor Sp1 (Homo sapiens) (P08047 whole entry, looked up): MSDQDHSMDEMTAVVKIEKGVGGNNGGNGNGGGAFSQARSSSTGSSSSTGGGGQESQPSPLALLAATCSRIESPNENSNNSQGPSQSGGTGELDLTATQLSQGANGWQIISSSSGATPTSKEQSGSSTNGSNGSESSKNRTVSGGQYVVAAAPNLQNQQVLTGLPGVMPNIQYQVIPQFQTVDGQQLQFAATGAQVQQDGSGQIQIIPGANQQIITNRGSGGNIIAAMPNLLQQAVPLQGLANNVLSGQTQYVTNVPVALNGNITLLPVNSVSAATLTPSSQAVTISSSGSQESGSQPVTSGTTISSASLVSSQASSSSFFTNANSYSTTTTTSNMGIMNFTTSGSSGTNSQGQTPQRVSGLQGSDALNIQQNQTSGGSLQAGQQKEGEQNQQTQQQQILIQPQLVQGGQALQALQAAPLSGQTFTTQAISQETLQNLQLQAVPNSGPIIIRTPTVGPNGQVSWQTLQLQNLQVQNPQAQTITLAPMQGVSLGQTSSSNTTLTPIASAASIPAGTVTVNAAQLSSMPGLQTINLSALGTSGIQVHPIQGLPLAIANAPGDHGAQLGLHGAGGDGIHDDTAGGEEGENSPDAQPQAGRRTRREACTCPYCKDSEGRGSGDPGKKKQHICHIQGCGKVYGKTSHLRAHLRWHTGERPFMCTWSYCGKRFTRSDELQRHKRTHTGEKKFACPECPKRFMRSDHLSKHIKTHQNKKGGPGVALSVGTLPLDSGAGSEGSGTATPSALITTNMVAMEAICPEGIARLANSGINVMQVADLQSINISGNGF
# Chain of Hepatocyte nuclear factor 6 (Homo sapiens) (Q9UBC0 whole entry, looked up): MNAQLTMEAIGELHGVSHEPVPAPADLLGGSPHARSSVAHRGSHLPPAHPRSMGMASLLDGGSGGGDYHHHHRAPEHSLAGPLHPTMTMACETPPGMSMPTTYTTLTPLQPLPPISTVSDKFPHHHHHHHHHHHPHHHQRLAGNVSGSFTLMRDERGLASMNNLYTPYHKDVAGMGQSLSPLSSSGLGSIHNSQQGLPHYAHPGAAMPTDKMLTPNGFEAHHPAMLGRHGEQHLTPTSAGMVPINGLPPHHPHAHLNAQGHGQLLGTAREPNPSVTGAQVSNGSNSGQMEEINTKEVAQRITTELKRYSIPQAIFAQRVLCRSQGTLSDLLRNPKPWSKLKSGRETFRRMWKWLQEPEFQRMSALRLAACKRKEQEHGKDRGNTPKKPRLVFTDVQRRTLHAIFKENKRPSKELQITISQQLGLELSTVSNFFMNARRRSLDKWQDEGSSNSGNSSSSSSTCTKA
smiles,measurement,setting,value
CC(C)c1cccc(C(C)C)c1N1C(=O)c2ccc(O)cc2C1=O,outcome,[1],inactive
same,AC50,[2],84.7 µM (active)
same,outcome,[3],inactive
same,outcome,[4],inactive
same,outcome,[5],inactive
same,AC50,[6],124 µM (active)
same,AC50,[7],68.4 µM (active)
same,AC50,[8],76.9 µM (active)
same,AC50,[9],76.9 µM (active)
same,outcome,[10],inactive
same,AC50,[11],26.9 µM (active)
same,AC50,[12],122 µM (active)
same,AC50,[13],74.2 µM (active)
same,AC50,[14],100 µM (active)
same,outcome,[15],inactive
same,outcome,[16],inactive
same,AC50,[17],100 µM (active)
same,outcome,[18],inactive
Cc1[nH]cnc1C[C@H]1CCc2c(C)c3ccccc3n2C1=O,outcome,[1],inactive
same,AC50,[2],21.9 µM (active)
same,outcome,[3],inactive
same,outcome,[4],inactive
same,AC50,[5],20.7 µM (active)
same,AC50,[7],46.5 µM (active)
same,AC50,[8],33.9 µM (active)
same,AC50,[19],15.8 µM (active)
same,AC50,[9],37.2 µM (active)
same,AC50,[10],7.57 µM (active)
same,AC50,[20],18.9 µM (active)
same,outcome,[12],inactive
same,outcome,[13],inactive
same,outcome,[14],inactive
same,outcome,[15],inactive
same,AC50,[16],29.7 µM (active)
same,AC50,[17],15.8 µM (active)
same,AC50,[18],40.8 µM (active)
CC(C)=CCCC(C)=CC=O,outcome,[1],inactive
same,outcome,[2],inactive
same,outcome,[3],inactive
same,outcome,[4],inactive
same,AC50,[5],100 µM (active)
same,outcome,[6],inactive
same,outcome,[7],inactive
same,AC50,[8],100 µM (active)
same,outcome,[19],inactive
same,outcome,[9],inactive
same,AC50,[10],4.7 µM (active)
same,outcome,[11],inactive
same,outcome,[20],inactive
same,AC50,[12],167 µM (active)
same,outcome,[13],inactive
same,outcome,[14],inactive
same,outcome,[15],inactive
same,outcome,[16],inactive
same,AC50,[17],157 µM (active)
same,outcome,[18],inactive
CC[C@H](C)C(=O)O[C@H]1C[C@@H](C)C=C2C=C[C@H](C)[C@H](CC[C@@H]3C[C@@H](O)CC(=O)O3)[C@H]21,outcome,[1],inactive
same,outcome,[2],inactive
same,outcome,[3],inactive
same,outcome,[4],inactive
same,outcome,[5],inactive
same,outcome,[7],inactive
same,AC50,[8],10.5 µM (active)
same,outcome,[19],inactive
same,outcome,[9],inactive
same,AC50,[10],1.8 µM (active)
same,outcome,[11],inactive
same,outcome,[20],inactive
same,outcome,[13],inactive
same,AC50,[14],1.36 µM (active)
same,outcome,[15],inactive
same,outcome,[16],inactive
same,outcome,[17],inactive
same,outcome,[18],inactive
Nc1ccc(Nc2ccccc2)cc1,outcome,[1],inactive
same,outcome,[2],inactive
same,outcome,[3],inactive
same,outcome,[4],inactive
same,outcome,[5],inactive
same,outcome,[6],inactive
same,outcome,[7],inactive
same,outcome,[8],inactive
same,outcome,[19],inactive
same,outcome,[9],inactive
same,outcome,[10],inactive
same,outcome,[20],inactive
same,outcome,[12],inactive
same,outcome,[13],inactive
same,outcome,[14],inactive
same,outcome,[15],inactive
same,outcome,[16],inactive
same,outcome,[17],inactive
same,outcome,[18],inactive
O=C1CCC(N2C(=O)c3ccccc3C2=O)C(=O)N1 (stereo not drawn),outcome,[1],inactive
same,outcome,[2],inactive
same,outcome,[3],inactive
same,outcome,[4],inactive
same,outcome,[7],inactive
same,outcome,[8],inactive
same,outcome,[19],inactive
same,outcome,[9],inactive
same,outcome,[10],inactive
same,outcome,[11],inactive
same,outcome,[12],inactive
same,outcome,[13],inactive
same,outcome,[14],inactive
same,outcome,[15],inactive
same,outcome,[16],inactive
same,outcome,[17],inactive
same,outcome,[18],inactive
O=c1n(CC2CO2)c(=O)n(CC2CO2)c(=O)n1CC1CO1 (stereo not drawn),AC50,[1],32.7 µM (active)
same,outcome,[2],inactive
same,outcome,[3],inactive
same,outcome,[4],inactive
same,outcome,[7],inactive
same,AC50,[8],59 µM (active)
same,outcome,[19],inactive
same,AC50,[9],59.6 µM (active)
same,AC50,[10],21.3 µM (active)
same,outcome,[11],inactive
same,AC50,[20],65.3 µM (active)
same,AC50,[12],65.2 µM (active)
same,AC50,[13],17.1 µM (active)
same,outcome,[14],inactive
same,outcome,[15],inactive
same,outcome,[16],inactive
same,outcome,[17],inactive
same,outcome,[18],inactive

# — PubChem BioAssay (EPA / NIEHS)
